Test results reported in PubChem BioAssay (EPA / NIEHS).
Values joined by “and” are separate entries in the source; they are usually repeats but may differ in a detail not shown here. Equal values may be shown once. More than one record can exist for a structure, and the calls need not agree. Active and inactive are the calls of the source. Rule for the calls: active = hit-call score of the fitted dose curve at least 0.9, where 1 is the maximum; inactive = score below 0.9.

Experiment: ATG_PXRE_CIS: Attagene CIS-FACTORIAL HepG2 Assay for human Pregnane X Receptor Element (PXRE) (AID 2282957)
Details: HepG2 Attagene CIS-FACTORIAL PXRE reporter, mRNA; actives raise or lower the signal
Method: ATG_CIS is a cell-based, multiplexed-readout assay that uses HepG2, a human liver cell line, with measurements taken at 24 hours after chemical dosing in a 24-well plate.ATG_PXRE_CIS is one of 52 assay component(s) measured or calculated from the ATG_CIS assay. It is designed to make measurements of mRNA induction, a form of inducible reporter, as detected with fluorescence intensity signals by Reverse transcription polymerase chain reaction (RT-PCR) and Capillary electrophoresis technology.Data from the assay component ATG_PXRE_CIS was analyzed into 1 assay endpoint. This assay endpoint, ATG_PXRE_CIS, was analyzed with bidirectional fitting relative to DMSO as the negative control and baseline of activity. Using a type of inducible reporter, measures of mRNA for gain or loss-of-signal activity can be used to understand the reporter gene at the transcription factor-level as they relate to the gene NR1I2. Furthermore, this assay endpoint can be referred to as a primary readout, because this assay has produced multiple assay endpoints where this one serves a reporter gene function. To generalize the intended target to other relatable targets, this assay endpoint is annotated to the nuclear receptor intended target family, where the subfamily is non-steroidal.
Human liver HepG2 cells are transiently transfected with multiple reporter transcription units (MRTUs) in 6-well plates using FuGene 6 reagent (Roche; 3 ml FuGene/1 mg DNA). The MRTU constructs are regulated by a cis-regulating element (promoter). […] A major difference between the CIS and TRANS system is that in CIS activities of endogenous TFs are measured, whereas the TRANS assay evaluates changes in activities of exogenous, chimeric NR-Gal4 proteins. […] At the end of 24 hour incubation, total RNA was isolated using TriZol reagent (Invitrogen). The isolated RNA is then reverse-transcribed using oligo(dT) primer and Mo-MLV reverse transcriptase (Invitrogen) with DNAse I (Ambion) treatment for 30 min. The one-tenth of the produced cDNA was amplified by PCR using Taq DNA polymerase (Invitrogen) and two reporter sequence-specific primers. The PCR products were fluorescently labeled by primer extension with 6-arboxyfluorescein (6-FAM) 5'-labeled reporter sequence-specific primer (2 min at 95 C, 20 s at 68 C and 10 min at 72 C) and these products were digested with 5U of HpaI (New England Biolabs) for 2h at 37 C. The fragments were purified using Qiaquick PCR columns (Qiagen), analyzed on an ABI 3130xL genetic analyzer (Applied Biosystems) with peak positions identified by using a set of X-rhodamine (ROX)-labeled MapMarker1000 molecular weight standards (BioVentures). The raw capillary electrophoresis data was processed using Attagraph software (Attagene).
For `C[C@]12C=CC3=C4CCC(=O)C=C4CC[C@H]3[C@@H]1CC[C@@H]2O`, the outcome was “inactive” and the AC50 was 40.2 µM (active) and 57.3 µM (active). With `CC(O)CCO` (stereo not given) the AC50 was 27 µM (active). With `Clc1ccc(C(c2ccc(Cl)cc2)C(Cl)Cl)cc1` the AC50 was 8.73 µM (active). For `OCCOCCO`, the outcome was “inactive”. In the case of `[O-][Cl+]O`, the outcome is reported as “inactive”. With `CC(C)(C)OOC(=O)c1ccccc1` the AC50 was 100 µM (active). In the case of `CC(C)(O)c1cnn2c(-c3ccc(F)c(-c4c(F)cccc4C#N)c3)cnc2n1`, the AC50 is reported as 0.137 µM (active). In the case of `Oc1ccc2ccc3cccc4ccc1c2c34`, the AC50 is reported as 13 µM (active). With `CCCCCOC(=O)c1ccccc1C(=O)OCCCCC` the AC50 was 27.3 µM (active). For `Cc1ccc([N+](=O)[O-])cc1`, the outcome was “inactive”. In the case of `ClC1=C(Cl)C2(Cl)C3C(Cl)C=CC3C1(Cl)C2(Cl)Cl` (stereo not given), the AC50 is reported as 7.47 µM (active). For `CCN(CC)N=O`, the outcome was “inactive”. In the case of `Clc1ccccc1Cl`, the outcome is reported as “inactive”. For `CN(C)c1ccc(C(=O)c2ccc(N(C)C)cc2)cc1`, the AC50 was 3.72 µM (active). With `c1ccc(C2CO2)cc1` (stereo not given) the AC50 was 34.8 µM (active). In the case of `Nc1cc(Cl)cc(C(=O)O)c1Cl`, the AC50 is reported as 65 µM (active). In the case of `CO[C@@H]1[C@H](OC(=O)NC(=O)CCl)CC[C@]2(CO2)[C@H]1[C@@]1(C)O[C@@H]1CC=C(C)C`, the AC50 is reported as 0.293 µM (active). For `C[N+](C)(C)CC1CO1` (stereo not given), the outcome was “inactive”. With `CC(C)(C)C(O)(CCc1ccc(Cl)cc1)Cn1cncn1` (stereo not given) the AC50 was 2.45 µM (active). In the case of `CCC(C)c1ccc(O)cc1` (stereo not given), the AC50 is reported as 26.5 µM (active). In the case of `CCCCCCCCn1sccc1=O`, the AC50 is reported as 18.5 µM (active). In the case of `CCCCOC(=O)c1ccccc1C(=O)OCc1ccccc1`, the AC50 is reported as 27.1 µM (active). With `Cc1ccc(N)c(N)c1` the outcome was “inactive”. In the case of `Cc1cccc(N)c1N`, the outcome is reported as “inactive”. In the case of `c1ccc(NNc2ccccc2)cc1`, the outcome is reported as “inactive”. In the case of `CCOC(=O)[C@]1(c2ccccc2)Oc2ccccc2[C@@H]1N`, the AC50 is reported as 9.53 µM (active). In the case of `[Cl-].[Cl-].[Hg+2]`, the outcome is reported as “inactive”. In the case of `Cc1ccc(N=C=O)cc1N=C=O`, the outcome is reported as “inactive”. With `O=C1CCCO1` the outcome was “inactive”. In the case of `Brc1ccc(Oc2ccccc2)cc1`, the outcome is reported as “inactive”. In the case of `CCNS(=O)(=O)C(F)(F)C(F)(F)C(F)(F)C(F)(F)C(F)(F)C(F)(F)C(F)(F)C(F)(F)F`, the AC50 is reported as 3.71 µM (active) and 6.95 µM (active) and 12.9 µM (active). In the case of `Cc1ccc(N)cc1`, the outcome is reported as “inactive”. In the case of `O=C(N[C@H](c1ccccc1)[C@@H]1CN2CCC1CC2)c1c(Cl)ccc(C(F)(F)F)c1Cl`, the AC50 is reported as 0.458 µM (active). For `Clc1ccc(C(c2ccc(Cl)cc2)C(Cl)(Cl)Cl)cc1`, the AC50 was 4.13 µM (active). For `CCCCC(CC)COC(=O)c1ccc(C(=O)OCC(CC)CCCC)c(C(=O)OCC(CC)CCCC)c1` (stereo not given), the outcome was “inactive”. With `CCOc1cccc(C2(N3CCN(c4ccccc4)CC3)CCC(C)CC2)c1` (stereo not given) the outcome was “inactive”. In the case of `Cc1cc(N=Nc2ccccc2C)ccc1N`, the AC50 is reported as 13.9 µM (active). In the case of `Clc1ccc(Cl)c(Cl)c1`, the AC50 is reported as 58.4 µM (active). With `ClCCOCCCl` the outcome was “inactive”.
